The sample as a whole holds a higher share of hits than the screen did.
Methyltransferases: Primary Screen for Target Class Profiling of Small Molecule Inhibitors of Methyltransferases; calls only at 40 µM; hit rate 3.9% among 25,000; purified enzyme, MTase-Glo SAH luminescence; active compounds read low; call rule not given here
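Each enzyme was reacted with SAM and its substrate, with compounds tested once at 40 uM; SAH formed was read by MTase-Glo luminescence.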
MTase-Glo counter: Counterscreen for Target Class Profiling of Small Molecule Inhibitors of Methyltransferases; shares compounds with Methyltransferases; MTase-Glo coupled enzymes, SAH conversion luminescence, no MTase; Potency, µM (titrated, usually from 57.3 µM), for inactives: at the top dose activity change, negative = inhibition, most hits filed as inhibitors; hit rate 6% among 180; active means well fitted inhibition curve with a large enough effect; further: potency means the concentration at half of the fitted maximal effect
* = called active by the depositor; i = inactive; + = active, no number; [ ] = remark or other dose. On the % scale 0 is the no-effect control and ±100 the full control effect.

SMILES	Methyltransferases	others
O=C(c1ccc(Cl)cc1)N1CC2(CCN(CC3CC3)CC2)Cc2ccccc21	+	MTase-Glo counter=-1.4%
CC(C)Cn1c(=O)c2ccccc2n2c(CCC(=O)NCCCN3CCN(c4ccccc4F)CC3)nnc12	i
O=C(NCCc1ccncc1)C1CN(C(=O)C2CCCCC2)CC12CCOCC2 (configuration not stated)	i
CN(CCc1nc2ccc(Cl)cc2[nH]1)c1cc(C2CC(O)C2)nc(N)n1 (configuration not stated)	+	MTase-Glo counter=-4.4%
Fc1ccccc1CN1CCNc2cnc(OCc3cccnc3)cc2C1	i
CCc1cc2c(cc3n2CC(C)(C(=O)NC2CCCCC2)N(C2CCCCCC2)C3=O)s1 (configuration not stated)	i
CC(C)(N)c1ncc(-c2ccc(OC(F)(F)F)cc2)[nH]1	i
Cc1ccc(CN2CCC([C@@H]3CNC[C@H]3CO)CC2)s1	i
Cc1ccc(NC(=O)N2CCN(c3nnnn3-c3ccccc3)CC2)cc1	i
COCc1cc(NCCCNc2cccnc2)ncn1	+	MTase-Glo counter=-6.7%
Cc1ccc(N2C(=O)Cn3cccc3C2C(=O)NC2CCCCC2C)cc1 (configuration not stated)	i
Cc1ccc2nc(CO[C@H]3CN(C4CCN(C)CC4)C[C@H]3F)[nH]c2c1	i
CCCn1c(=O)c2ccccc2n2c(SCC(=O)Nc3ccc(C(C)C)cc3)nnc12	i
CCCn1c(=O)c2ccc(C(=O)NC(C)C)cc2n2c(SCC(=O)NCc3ccc(C)cc3)nnc12	i
CN1C(=O)C(c2ccccc2)CC12CCN(c1ccnc(N)n1)CC2 (configuration not stated)	+	MTase-Glo counter=4.7%
O=C(COc1ccc(-c2nnc3n2CCCC3)cc1)NCc1ccccc1Br	i
Cc1cc(C)cc(N2C(=O)c3cc4sccc4n3CC2(C)C(=O)NC2CCCCCCC2)c1 (configuration not stated)	i
C[C@@H]1C[C@@H]([C@@H](O)C(C)(C)O)O[C@H]2C[C@@]3(C)C(=C12)C[C@H](O)[C@H]1[C@@]2(C)CCC(=O)C(C)(C)C2CC[C@@]13C (some centres not stated)	i
COc1ncccc1-c1cc2c(ccn2CC2CCN([S+](C)(=O)[O-])CC2)c(N2CCOCC2)n1	+	MTase-Glo counter=-0.8%
COc1cc(/C=C/c2ccccc2)c(C(=O)O)c(O)c1CC=C(C)C	i
Cc1cnc(CC2CCCN(S(=O)(=O)c3ccccc3)C2)n1CC1CC1 (configuration not stated)	i
CC(C)CCNC(=O)C1(C)Cn2c(cc3ccccc32)C(=O)N1Cc1ccc(F)cc1 (configuration not stated)	i
CN1C(=O)c2cc3ccccc3n2CC1(C)C(=O)NCC(=O)NCc1ccccc1F (configuration not stated)	i
CCc1ccc(N2C(=O)c3cc4occc4n3CC2(C)C(=O)NC2CCCCCCC2)cc1 (configuration not stated)	i
COc1cccc2c1OCCCN(c1cc(C3CC(O)C3)nc(N)n1)C2 (configuration not stated)	+	MTase-Glo counter=-1.9%
SMILES	Methyltransferases	others
CCN1C(=O)c2cc(C(=O)Nc3ccc(C)cc3C)nn2CC1(C)C(=O)NC1CCCC1 (configuration not stated)	i
COc1nccc(N2CCC(CC(=O)N3CCN(C(C)=O)CC3)CC2)n1	i
Cc1ccc(CN2CCC3(CC2)CC(c2ccccc2)C(=O)N3C)cc1F (configuration not stated)	i
c1ccc(CC2=NOC3(CCCN(Cc4ccns4)C3)C2)cc1 (configuration not stated)	i
COc1ccc(Cl)cc1NC(=O)N1CCn2cccc2C1C (configuration not stated)	i
CC(C)c1ccc(CC(=O)N2CCCc3ncc(C(=O)NCCc4c[nH]c5ccccc45)cc32)cc1	i
O=C(/C=C\c1ccc(O)cc1)N[C@@H](Cc1ccc(O)cc1)C(=O)O	i
CCc1cc2c(cc3n2CC(C)(C(=O)NC2CCCCCC2)N(c2cccc(F)c2)C3=O)s1 (configuration not stated)	i
Cc1ccc2nc(CN(C)C(=O)C3CCC(=O)N(C4CCCCCC4)C3)[nH]c2c1 (configuration not stated)	+	MTase-Glo counter=-1.2%
CCC(NC(C)C)C(O)c1ccc(O)c(O)c1 (configuration not stated)	i
CN1C(=O)c2cc(C(=O)NCCCN3CCc4ccccc4C3)nn2CC1(C)C(=O)NCc1ccc(F)cc1 (configuration not stated)	i
CC(=O)Nc1ccc(CN2CC3(Cc4ccccc4NC3=O)C2)cc1	i
CC(C)n1c(=O)c2ccc(C(=O)NC3CCCC3)cc2n2c(=O)n(CC(=O)NC3CCCCC3)nc12	i
COc1cccc(-c2ccccc2NC(=O)C2CCN(Cc3ccccc3F)CC2)c1	i
O=C(c1ccccc1)N1CC2(CCCN2Cc2cccnc2)Cc2ccccc21 (configuration not stated)	i
COc1cc(C(CO)CO[C@@H]2O[C@H](CO)[C@@H](O)[C@H](O)[C@H]2O)ccc1O (some centres not stated)	i
O=C(O)c1ccc(CC2CCN(Cc3ccccn3)C2)cc1 (configuration not stated)	i
Cc1ccc(C(N)=O)cc1-c1cc(NCc2cccnc2)nc2[nH]ccc12	i
CN1CCCCC1CCNC(=O)c1ccc(N2CCOCC2)nc1 (configuration not stated)	i
O=C(c1nc(-c2cccnc2)c2ccccn12)N1CCOCC1	i
CCCn1c(=O)c2ccc(C(=O)NC(C)CC)cc2n2c(=O)n(CC(=O)Nc3cc(F)ccc3F)nc12 (configuration not stated)	i
COc1ccccc1-c1ccc(C(=O)N2CCC(C(=O)Nc3ccccc3Cl)CC2)cc1	i
O=C(Nc1ccc2ncnc(N3CCCCC3)c2c1)c1cc(F)ccc1F	+	MTase-Glo counter=5.41µM*
Cc1ccccc1N1C(=O)c2cc3occc3n2CC1(C)C(=O)NC1CCCCC1 (configuration not stated)	i
Cc1ccc(NC(=O)N2CCn3cccc3C2C)cc1 (configuration not stated)	i
SMILES	Methyltransferases	others
CCC(C)NC(=O)c1ccc2c(=O)n(CCC(C)C)c3n[nH]c(=O)n3c2c1 (configuration not stated)	i
O=C(c1cc(F)ccc1F)N1CCCCC1c1nc(-c2cnccn2)n[nH]1 (configuration not stated)	i
COc1ccc(-c2cnc3[nH]cc(CC(=O)Nc4ccc(C(F)(F)F)cc4)c3c2)cc1	i
Cc1c(O)cc(O)c2c(=O)c(O)c(-c3ccc(O)c(O)c3)oc12	+
Cc1cc(CN(C)C2CCCc3ccccc32)no1 (configuration not stated)	i
COc1cccc([S+](=O)([O-])N2CCC3(C2)N=C(c2cccnc2)C(=O)N3)c1 (configuration not stated)	+	MTase-Glo counter=-0.2%
CCn1nc(C)cc1C(=O)N1CCOC[C@H](Oc2cccnc2)C1	i
O=C(NCC1CN(C(=O)Cc2cccc(Cl)c2)CC12CN(c1ccccc1)C2)C1CC1 (configuration not stated)	i
CCCN1C(=O)c2c(C(=O)NCc3ccccc3Cl)ncn2CC1(C)C(=O)NC1CCCC1 (configuration not stated)	i
CCC(O)C1CCN(C(=O)c2cnn3cc(CN(CC)CC)cnc23)CC1 (configuration not stated)	i

Source: PubChem
